From PubChem BioAssay
Activity calls are given as the source filed them. Cut-off read from the data, not from the text of the source, unless noted: active = inhibition above about 30%; inactive = the rest.

Assay: yeast transport mutant growth inhibition pilot in 384-well plates, post-Golgi transport modulator project (AID 636; in the data active = inhibition above about 31%)
Conditions: absorbance 615 nm, about 18 h, hits give high values

inhibition, inactive:
Cc1ccc2c(c1C)NC(C(=O)O)C1CC=CC21 (stereo not given) -1.73%
Cc1cc(C)cc(OCC(=O)NC2=NCCS2)c1 0.39%
COc1cccc(NS(=O)(=O)c2ccc3[nH]cc(C(=O)NC4CC4)c(=O)c3c2)c1 -1.04%
COc1ccc(OC)c(NC(=O)C2C3CC4OC(=O)C2C4C3)c1 (stereo not given) -6.89%
CN(C)C(=O)COc1ccc2cc(-c3ccccc3)c(=O)oc2c1 -7.12%
CC1CN(CC(O)COc2ccccc2C(C)(C)C)CC(C)O1 (stereo not given) -0.26%
CN(C)CCCN1c2ccccc2CCc2ccc(Cl)cc21 -0.26%
COc1ccc(NC(=O)c2oc3ccccc3c2NC(=O)c2ccco2)cc1 -4.59%
CC1(C)SC2[C@H](NC(=O)C(NC(=O)N3CCNC3=O)c3ccccc3)C(=O)N2C1C(=O)O (stereo not given in full) 0.26%
CC(=O)OC1CSc2nc3ccccc3n2C1 (stereo not given) -8.11%
O=S(=O)(NCC1CCCO1)c1ccc2c(c1)OCCO2 (stereo not given) 0.41%
O=c1c2ccccc2c(/C=N/n2cnnc2)c(O)n1-c1ccccc1 -7.7%
COc1ccc(C2=CC(=O)OC3(CCCCC3)O2)cc1 -9.18%
CCCC1(C(=O)OC)NC(c2cc(OC)c(OC)c(OC)c2)C2C(=O)N(CC)C(=O)C21 (stereo not given) -4.93%
C#CCN(C)Cc1ccccc1 0.26%
CCOC(=O)CSc1nc2sc(C)c(C)c2c(=O)[nH]1 -4.79%
c1coc(CN(Cc2cccs2)Cc2nnnn2C2CCCCC2)c1 -3.84%
CCn1cnc2sc(C(=O)Nc3ccc4c(c3)OCO4)c(C)c2c1=O -8%
COc1ccc(CCN(Cc2cc3cccc(C)c3[nH]c2=O)C(=O)N2CCCC2)cc1OC -2.6%
COCCCNC(=O)C1CCN(C(=O)Nc2ccc(Cl)cc2)CC1 -1.04%
CC1(C)CC(=O)C(C=NC(CCC(N)=O)C(=O)O)=C(O)C1 (stereo not given) -8.22%
O=c1c(O)c(-c2ccc(O)cc2O)oc2cc(O)cc(O)c12 -3.77%
CNC(=O)OC(C)CNS(=O)(=O)c1ccc(C)cc1 (stereo not given) -7.4%
Cc1ccc(S(=O)(=O)N2CCN(c3nc(C(C)C)c4c(c3C#N)CC(C)(C)OC4)CC2)cc1 -1.22%
Cc1ccc(Cl)cc1N1CCN(C(=O)CN2C(=O)c3cccc4cccc2c34)CC1 -4.42%
Cc1ccc2c(CC(=O)OCc3csc(C)n3)coc2c1 -8.78%
CC(C)(C)n1ncc2c(=O)n(CC(=O)NCc3ccccc3)cnc21 -1.2%
COc1ccc(OCC(=O)Nc2ccc(N3CCOCC3)c(Cl)c2)cc1 -4.25%
O=C(Nc1ccccc1-c1ccccc1)NC1CCN(C(=O)N2CCOCC2)CC1 -3.29%
O=C1[C@@H]2C(c3ccccc3Cl)=NO[C@@H]2C(=O)N1Cc1ccccc1 -6.76%
CC(=O)c1ccc(NC(=O)CCc2c(C)nc3ncnn3c2C)cc1 -1.3%
Cc1nc2scc(-c3ccco3)c2c(=O)n1/N=C/N(C)C -4.86%
O=C(O)c1ccc(COc2ccc(Cl)cc2)o1 -0.26%
Cn1cc(C(=O)NC2CCCCCCC2)c(=O)c2cc(S(=O)(=O)N3CCCC3)ccc21 -5.95%
Cc1ccc(C2=N/C(=C/N3CCOCC3)C(=O)O2)cc1 -2.08%
CCc1ccccc1NC(=O)C(CC)Sc1nc2cc3c(cc2c(=O)n1Cc1ccco1)OCO3 (stereo not given) -3.47%
Cc1cc(C(=O)NCc2cccnc2)no1 -4.52%
Cc1cc(/C=N\O)c(C)n1-c1ccncc1 -7.26%
O=C(Cn1c(=O)n(CC2CCCO2)c(=O)c2ccccc21)c1ccccc1 (stereo not given) -1.17%
O=C(c1ccco1)N1CCN(CC2CC3C=CC2C3)CC1 (stereo not given) -1.43%

Assay: growth suppression of yeast trafficking mutant, preliminary HTS, modulators of trafficking downstream of Golgi apparatus project, 1536-format plate, OD 615 nm (AID 637)
Conditions: yeast transport mutant growth, absorbance 615 nm, 18 h; hits give high values

inhibition, inactive:
Cc1ccc2c(c1C)NC(C(=O)O)C1CC=CC21 (stereo not given) -1.09%
Cc1cc(C)cc(OCC(=O)NC2=NCCS2)c1 1.48%
COc1cccc(NS(=O)(=O)c2ccc3[nH]cc(C(=O)NC4CC4)c(=O)c3c2)c1 2.13%
COc1ccc(OC)c(NC(=O)C2C3CC4OC(=O)C2C4C3)c1 (stereo not given) -4%
CN(C)C(=O)COc1ccc2cc(-c3ccccc3)c(=O)oc2c1 -4.18%
CC1CN(CC(O)COc2ccccc2C(C)(C)C)CC(C)O1 (stereo not given) 0.49%
CN(C)CCCN1c2ccccc2CCc2ccc(Cl)cc21 1.17%
COc1ccc(NC(=O)c2oc3ccccc3c2NC(=O)c2ccco2)cc1 -4.92%
CC1(C)SC2[C@H](NC(=O)C(NC(=O)N3CCNC3=O)c3ccccc3)C(=O)N2C1C(=O)O (stereo not given in full) 2.67%
CC(=O)OC1CSc2nc3ccccc3n2C1 (stereo not given) 3.45%
O=S(=O)(NCC1CCCO1)c1ccc2c(c1)OCCO2 (stereo not given) -5.48%
O=c1c2ccccc2c(/C=N/n2cnnc2)c(O)n1-c1ccccc1 -3.09%
COc1ccc(C2=CC(=O)OC3(CCCCC3)O2)cc1 7.42%
CCCC1(C(=O)OC)NC(c2cc(OC)c(OC)c(OC)c2)C2C(=O)N(CC)C(=O)C21 (stereo not given) 21.4%
C#CCN(C)Cc1ccccc1 -1.17%
CCOC(=O)CSc1nc2sc(C)c(C)c2c(=O)[nH]1 13.3%
c1coc(CN(Cc2cccs2)Cc2nnnn2C2CCCCC2)c1 0%
CCn1cnc2sc(C(=O)Nc3ccc4c(c3)OCO4)c(C)c2c1=O -5.27%
COc1ccc(CCN(Cc2cc3cccc(C)c3[nH]c2=O)C(=O)N2CCCC2)cc1OC -0.36%
COCCCNC(=O)C1CCN(C(=O)Nc2ccc(Cl)cc2)CC1 1.15%
CC1(C)CC(=O)C(C=NC(CCC(N)=O)C(=O)O)=C(O)C1 (stereo not given) 0.18%
O=c1c(O)c(-c2ccc(O)cc2O)oc2cc(O)cc(O)c12 -1.33%
CNC(=O)OC(C)CNS(=O)(=O)c1ccc(C)cc1 (stereo not given) 0.55%
Cc1ccc(S(=O)(=O)N2CCN(c3nc(C(C)C)c4c(c3C#N)CC(C)(C)OC4)CC2)cc1 -3.09%
Cc1ccc(Cl)cc1N1CCN(C(=O)CN2C(=O)c3cccc4cccc2c34)CC1 3.65%
Cc1ccc2c(CC(=O)OCc3csc(C)n3)coc2c1 3.77%
CC(C)(C)n1ncc2c(=O)n(CC(=O)NCc3ccccc3)cnc21 -1.27%
COc1ccc(OCC(=O)Nc2ccc(N3CCOCC3)c(Cl)c2)cc1 -2.1%
O=C(Nc1ccccc1-c1ccccc1)NC1CCN(C(=O)N2CCOCC2)CC1 4.03%
O=C1[C@@H]2C(c3ccccc3Cl)=NO[C@@H]2C(=O)N1Cc1ccccc1 3.09%
CC(=O)c1ccc(NC(=O)CCc2c(C)nc3ncnn3c2C)cc1 -5.08%
Cc1nc2scc(-c3ccco3)c2c(=O)n1/N=C/N(C)C -4.73%
O=C(O)c1ccc(COc2ccc(Cl)cc2)o1 -2.13%
Cn1cc(C(=O)NC2CCCCCCC2)c(=O)c2cc(S(=O)(=O)N3CCCC3)ccc21 -4.67%
Cc1ccc(C2=N/C(=C/N3CCOCC3)C(=O)O2)cc1 -7.21%
CCc1ccccc1NC(=O)C(CC)Sc1nc2cc3c(cc2c(=O)n1Cc1ccco1)OCO3 (stereo not given) 2.74%
Cc1cc(C(=O)NCc2cccnc2)no1 1.61%
Cc1cc(/C=N\O)c(C)n1-c1ccncc1 -0.32%
O=C(Cn1c(=O)n(CC2CCCO2)c(=O)c2ccccc21)c1ccccc1 (stereo not given) 6.39%
O=C(c1ccco1)N1CCN(CC2CC3C=CC2C3)CC1 (stereo not given) -2.13%
